Results filed as inconclusive are left out. The source made the active and inactive calls. The call rests on the fitted dose curve; in most records, active means well fitted inhibition curve with a large enough effect; inconclusive means small, poorly fitted or top-dose-only effect; inactive means flat fitted curve, though single readings scatter.
biological target: Luciferin 4-monooxygenase (Photinus pyralis) (UniProt P08659); assay: FLuc inhibitory activity for the follow-up compounds in a biochemical assay with 1mM ATP; conditions: purified P. pyralis luciferase, luminescence; series mostly up to 57.5 µM
Sequence (P08659 whole entry, looked up): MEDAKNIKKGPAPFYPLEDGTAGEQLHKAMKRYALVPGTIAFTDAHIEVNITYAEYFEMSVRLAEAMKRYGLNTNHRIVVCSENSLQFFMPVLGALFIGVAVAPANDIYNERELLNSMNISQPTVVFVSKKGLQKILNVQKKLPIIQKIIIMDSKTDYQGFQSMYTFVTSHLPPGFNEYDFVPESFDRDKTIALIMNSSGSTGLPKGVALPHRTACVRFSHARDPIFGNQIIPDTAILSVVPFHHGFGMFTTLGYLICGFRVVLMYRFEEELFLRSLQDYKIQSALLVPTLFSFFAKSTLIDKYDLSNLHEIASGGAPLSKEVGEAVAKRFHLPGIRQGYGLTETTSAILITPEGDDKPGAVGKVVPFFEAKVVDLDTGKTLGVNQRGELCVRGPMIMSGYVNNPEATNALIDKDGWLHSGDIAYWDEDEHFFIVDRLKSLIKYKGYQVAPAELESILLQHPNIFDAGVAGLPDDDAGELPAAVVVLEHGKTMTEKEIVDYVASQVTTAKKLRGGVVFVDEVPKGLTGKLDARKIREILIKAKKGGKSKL
Excerpt: NCGC Assay Overview: Firefly (Photinus pyralis) luciferase is one of the most commonly used transcriptional reporters. It is considered one of the more dynamically responsive reporters - that is, responsive to changes in reporter transcription - as it requires no post-translational modifications and is enzymatically active directly after protein synthesis (Wood, 1998). With no endogenous expression in mammalian cells and without the requirement of external excitation, it offers very little background signal, thus generally providing excellent signal to background for most assays. Previous profiling work to determine the prevalence of compounds that affect FLuc enzymatic activity (PubChem AID 411) identified that ~3% of the MLSMR library (then at ~72K) inhibited FLuc. […] Of the compounds identified in this profile that inhibited FLuc, 151 compounds were selected for further analysis, in an effort to better understand their mode of inhibiting FLuc. The assay described here was to determine the activity of the compounds in a FLuc assay that contained a KM concentration of D-luciferin and a high concentration (1mM) of ATP.
NCGC Assay Protocol Summary: Reagents: 50mM Tris acetate, pH 7.5; 10mM Mg acetate; 10uM D-luciferin (Sigma #L9504); 1mM ATP; 0.01% Tween-20; 0.05% BSA; 10nM P. pyralis luciferase (Sigma #L9506) Control compounds used were two known firefly luciferase inhibitors (3-(5-(3-chlorophenyl)-1,2,4-oxadiazol-3-yl)benzoic acid and 5-(2-fluorophenyl)-3-phenyl-1,2,4-oxadiazole), and DMSO. Three microliters containing firefly luciferase substrates in buffer (final concentrations: 50mM Tris acetate, pH 7.5, 10mM Mg acetate, 0.01% Tween-20, 0.05% BSA, 10uM D-luciferin, 1mM ATP) are dispensed into each well of a Greiner white, solid-bottom 1536-well format plate using a flying reagent dispenser (FRD). These assay plates were then treated with 23nL of compound or DMSO using a Kalypsys pin tool, which allows for delivery of a 12-point intraplate titration of each compound to the assay plate (quantitative HTS), with a final compound concentrations ranging from approximately ~60uM to 0.3nM. One microliter of firefly luciferase in […] Tris-acetate buffer was then delivered by FRD to each well for a final enzyme concentration of 10nM. Luciferase activity was then measured using a ViewLux CCD imager (PerkinElmer), with an average exposure time of 2-30 seconds (2X binning, medium/high gain).

Compound	Potency
Cc1ccc(C(=O)Nc2ccccc2C(=O)O)cc1S(=O)(=O)N1CCCCCC1	1.83 µM (active)
Cc1ccc(C(=O)Nc2cccc(C(=O)O)c2)cc1S(=O)(=O)N1CCCCC1	0.291 µM (active)
COc1ccc2nc(NC(=O)CCc3ccc(OC)c(OC)c3)sc2c1	inactive
COc1ccc(NS(=O)(=O)c2cccc(C(=O)Nc3ccccc3C(=O)O)c2)cc1	inactive
COc1ccc(C(=O)Nc2nc3ccc(OC)cc3s2)cc1	5.8 µM (active)
O=C(Cc1ccccc1)Nc1ccccc1C(=O)Nc1ccc(C(=O)O)cc1	inactive
CC(C)(C)C(=O)Nc1ccc(-c2nc3ccccc3s2)cc1	0.0259 µM (active)
O=C(Nc1ccccc1C(=O)O)c1cc(S(=O)(=O)Nc2cccc(F)c2)ccc1Cl	inactive
COc1cccc(-c2nc3ccccc3s2)c1	0.326 µM (active)
O=C(Nc1ccccc1C(=O)O)c1ccc(NC(=O)C2CCCO2)cc1 (stereo not given)	20.6 µM (active)
COc1ccc2nc(NC(=O)c3cccs3)sc2c1	7.3 µM (active)
O=C(Nc1ccccc1C(=O)O)c1cccc(S(=O)(=O)Nc2ccc(Br)cc2)c1	inactive
CC(C)C(=O)Nc1cccc(C(=O)Nc2ccccc2C(=O)O)c1	11.6 µM (active)
O=C(Nc1ccccc1C(=O)O)c1ccc(NC(=O)C2CC2)cc1	3.66 µM (active)
O=C(O)c1ccc(NC(=O)c2cc(S(=O)(=O)N3CCCCC3)c(Cl)cc2Cl)cc1	inactive
COc1ccc2nc(NC(=O)c3ccco3)sc2c1	0.183 µM (active)
O=C(O)c1ccc(NC(=O)c2ccccc2NC(=O)c2ccccc2Cl)cc1	inactive
CCOc1ccc(C(=O)Nc2cccc(C(=O)O)c2)cc1Cl	0.58 µM (active)
COc1ccc2nc(NC(=O)c3ccc([N+](=O)[O-])o3)sc2c1	3.26 µM (active)
Cc1ccc(C(=O)Nc2cccc(C(=O)O)c2)cc1S(=O)(=O)N1CCCC1	0.461 µM (active)

Compound	Potency
CC(C)c1ccc(C(=O)Nc2ccc(-c3nc4ccccc4s3)c(Cl)c2)cc1	inactive
Cc1ccc(C(=O)Nc2ccc(C(=O)O)cc2)cc1S(=O)(=O)NCc1ccccc1	inactive
O=C(Nc1ccccc1C(=O)O)c1ccc(Cl)c(S(=O)(=O)N2CCOCC2)c1	10.3 µM (active)
O=C(O)c1ccc(NC(=O)c2cccc(C(=O)Nc3ccc(C(=O)O)cc3)c2)cc1	inactive
COc1ccc(C(=O)Nc2ccccc2C(=O)Nc2ccccc2C(=O)O)cc1	4.61 µM (active)
Nc1ccccc1C(=O)Nc1cccc(C(=O)O)c1	3.66 µM (active)
O=S(=O)(c1ccc(-c2nc3ccccc3s2)cc1)N1CCCC1	0.919 µM (active)
O=C(O)c1cccc(NC(=O)c2ccc(S(=O)(=O)c3ccccc3)cc2)c1	11.6 µM (active)
COc1ccc(C(=O)Nc2ccccc2C(=O)N/N=C/c2ccc(O)c(OC)c2)cc1	0.0146 µM (active)
CCOc1ccc2nc(NC(=O)c3cccnc3)sc2c1	2.06 µM (active)
O=C(Nc1ccccc1-c1nc2ccccc2s1)c1ccc(Br)o1	inactive
Cc1ccc2sc(-c3ccc(NC(=O)c4cc(-n5cnnc5)ccc4Cl)cc3)nc2c1	1.63 µM (active)
COc1ccc(-c2nc3ccccc3s2)cc1O	0.0259 µM (active)
Cc1ccccc1C(=O)Nc1cccc(C(=O)Nc2ccccc2C(=O)O)c1	32.6 µM (active)
O=C(O)c1cccc(NC(=O)c2ccc(Cl)c(S(=O)(=O)N3CCCCCC3)c2)c1	0.366 µM (active)
O=C(Nc1cccc(-c2nc3ccccc3s2)c1)c1cc(-n2cnnc2)ccc1Cl	9.19 µM (active)
Oc1ccc(-c2nc3ccccc3s2)c(O)c1	2.59 µM (active)
COc1cccc(OC)c1C(=O)Nc1cccc(C(=O)Nc2cccc(C(=O)O)c2)c1	4.61 µM (active)
CC(C)c1ccc(-c2nc3ccccc3s2)cc1	0.0411 µM (active)
CCOc1c(Cl)cc(C(=O)Nc2ccccc2C(=O)O)cc1Cl	18.3 µM (active)

Reference: PubChem BioAssay AID602364 (National Center for Advancing Translational Sciences (NCATS), 2012)
